Measurements reported in PubChem BioAssay AID1159580 (chemical genetic matrix, 2015).
About 2,000 (36%) of roughly 5,500 compounds were called active. Inconclusive results (about 18%) are left out. No stated cut-off is given here; in the data, active means normalized growth mostly below about 0.91 (no sharp cut-off); inconclusive means no clear call, values can overlap the other calls; inactive means mostly above about 0.92. The list shows a part of the results.

Experiment: chemical genetic growth profiling, strain panel (AID 1159580);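 further: tested at 20 µM; growth read once vehicle control cultures reached saturation at 30 °C; 1 = growth at the plate median or of vehicle wells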
Conditions: S. cerevisiae deletion strains, growth OD

Measured: normalized growth

O=c1cc(-c2ccc(O)cc2)oc2cc(O)ccc12
inactive: locus YAL021C, strain ccr4, stronger effect = lower value 0.967 | locus YAL026C, strain drs2, stronger effect = lower value 0.95 | locus YAL030W, strain snc1, stronger effect = lower value 0.959 | locus YBL061C, strain skt5, stronger effect = lower value 0.967 | locus YBR009C, strain hhf1, stronger effect = lower value 0.929 | locus YBR023C, strain chs3, stronger effect = lower value 0.958 | locus YBR171W, strain sec66, stronger effect = lower value 0.981 | locus YBR231C, strain swc5, stronger effect = lower value 0.974 | locus YBR279W, strain paf1, stronger effect = lower value 0.974 | locus YCL011C, strain gbp2, stronger effect = lower value 0.948 | locus YCL016C, strain dcc1, stronger effect = lower value 0.976 | locus YCL061C, strain MRC1, stronger effect = lower value 0.976 | locus YCL069W, strain vba3, stronger effect = lower value 0.969 | locus YCR088W, strain abp1, stronger effect = lower value 0.957 | locus YDL005C, strain med2, stronger effect = lower value 0.963 | locus YDL040C, strain nat1, stronger effect = lower value 0.968 | locus YDR001C, strain nth1, stronger effect = lower value 0.96 | locus YDR069C, strain doa4, stronger effect = lower value 0.949 | locus YDR137W, strain rgp1, stronger effect = lower value 0.925 | locus YDR159W, strain sac3, stronger effect = lower value 0.866 | locus YDR195W, strain ref2 0.963 | locus YDR297W, strain sur2, stronger effect = lower value 0.966 | locus YDR334W, strain swr1, stronger effect = lower value 0.954 | locus YDR335W, strain msn5, stronger effect = lower value 0.984 | locus YDR392W, strain spt3, stronger effect = lower value 0.853 | locus YEL003W, strain gim4, stronger effect = lower value 0.972 | locus YEL037C, strain rad23, stronger effect = lower value 0.952 | locus YEL061C, strain CIN8 (second series), stronger effect = lower value 0.949 | locus YER015W, strain faa2, stronger effect = lower value 0.973 | locus YER016W, strain bim1, stronger effect = lower value 0.976 | locus YER111C, strain swi4, stronger effect = lower value 0.961 | locus YER155C, strain BEM2 (second series), stronger effect = lower value 0.897 | locus YFR010W, strain ubp6, stronger effect = lower value 0.941 | locus YGL167C, strain pmr1, stronger effect = lower value 0.945 | locus YGL173C, strain kem1, stronger effect = lower value 0.972 | locus YGL227W, strain vid30, stronger effect = lower value 0.941 | locus YGL240W, strain doc1, stronger effect = lower value 0.958 | locus YGL253W, strain hxk2, stronger effect = lower value 0.98 | locus YHR013C, strain ard1, stronger effect = lower value 0.925 | locus YHR027C, strain rpn1, stronger effect = lower value 0.957 | locus YHR030C, strain SLT2, stronger effect = lower value 0.948 | locus YHR079C, strain IRE1, stronger effect = lower value 0.935 | locus YHR142W, strain chs7, stronger effect = lower value 0.935 | locus YJL092W, strain hpr5, stronger effect = lower value 0.97 | locus YJL095W, strain BCK1 (second series), stronger effect = lower value 0.968 | locus YJL095W, strain BCK1, stronger effect = lower value 0.969 | locus YJL115W, strain asf1, stronger effect = lower value 0.968 | locus YJL129C, strain trk1, stronger effect = lower value 0.915 | locus YJL154C, strain vps35, stronger effect = lower value 0.975 | locus YJL164C, strain tpk1, stronger effect = lower value 0.962 | locus YJL166W, strain qcr8, stronger effect = lower value 0.969 | locus YJL187C, strain SWE1, stronger effect = lower value 0.964 | locus YJR066W, strain TOR1, stronger effect = lower value 0.938 | locus YKL160W, strain elf1, stronger effect = lower value 0.973 | locus YKR026C, strain gcn3, stronger effect = lower value 0.945 | locus YKR091W, strain srl3, stronger effect = lower value 0.964 | locus YLL001W, strain dnm1, stronger effect = lower value 0.958 | locus YLL026W, stronger effect = lower value 0.96 | locus YLL041C, strain sdh2, stronger effect = lower value 0.976 | locus YLR027C, strain aat2, stronger effect = lower value 0.953 | locus YLR113W, strain HOG1, stronger effect = lower value 0.918 | locus YLR221C, strain rsa3, stronger effect = lower value 0.974 | locus YLR258W, strain gsy2, stronger effect = lower value 0.956 | locus YLR262C, strain YPT6 (second series), stronger effect = lower value 0.926 | locus YLR320W, strain mms22, stronger effect = lower value 0.937 | locus YLR342W, strain FKS1, stronger effect = lower value 0.954 | locus YLR357W, strain rsc2, stronger effect = lower value 0.944 | locus YLR370C, strain arc18, stronger effect = lower value 0.948 | locus YLR384C, strain iki3, stronger effect = lower value 0.961 | locus YML120C, strain ndi1, stronger effect = lower value 0.948 | locus YMR058W, strain fet3, stronger effect = lower value 0.965 | locus YMR125W, strain sto1, stronger effect = lower value 0.941 | locus YMR129W, stronger effect = lower value 0.966 | locus YMR205C, strain PFK2, stronger effect = lower value 0.922 | locus YMR231W, strain pep5, stronger effect = lower value 0.966 | locus YNL071W, strain lat1, stronger effect = lower value 0.972 | locus YNL183C, strain NPR1, stronger effect = lower value 0.924 | locus YNL209W, strain ssb2, stronger effect = lower value 0.973 | locus YNL248C, strain rpa49, stronger effect = lower value 0.971 | locus YNL322C, strain KRE1 (second series), stronger effect = lower value 0.956 | locus YNR049C, strain mso1, stronger effect = lower value 0.964 | locus YOR001W, strain rrp6, stronger effect = lower value 0.979 | locus YOR070C, strain gyp1, stronger effect = lower value 0.971 | locus YOR080W, strain dia2, stronger effect = lower value 0.968 | locus YOR083W, strain WHI5, stronger effect = lower value 0.982 | locus YOR106W, strain vam3, stronger effect = lower value 0.946 | locus YOR231W, strain MKK1, stronger effect = lower value 0.942 | locus YOR265W, strain rbl2, stronger effect = lower value 0.975 | locus YOR270C, strain vph1, stronger effect = lower value 0.833 | locus YOR290C, strain snf2, stronger effect = lower value 0.921 | locus YPL051W, strain arl3, stronger effect = lower value 0.984 | locus YPL078C, strain atp4, stronger effect = lower value 0.963 | locus YPL106C, strain sse1, stronger effect = lower value 0.937 | locus YPL240C, strain hsp82, stronger effect = lower value 0.955 | locus YPL256C, strain CLN2, stronger effect = lower value 0.944
